Screening results as filed in PubChem BioAssay.
A selection: hits, their analogues and other compounds. The true share with any hit is near 1.8%.
Mtb hypoxia inh = Mtb hypoxia fluorescent reporter inhibition | hit rate 0.1% among 300,000 | AID 1159583 | fluorescence inhibition, % (no concentration beside the values) | M. tuberculosis hypoxia-regulated fluorescent reporter, fluorescence; in the data active = fluorescence inhibition mostly above about 23%, no sharp cut-off; inactive = mostly below about 17%
PfHsp40 yeast = restores yeast growth despite PfHsp40 toxicity; growth rescue, % at 12.5 µM; AID 504582; hit rate 0.68% among 340,000; S. cerevisiae expressing PfHsp40, growth rescue, ATP luminescence; in the data active = growth rescue above about 28%, passing the limit was not always enough; inconclusive = no clear call, values can overlap the other calls;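 note: yeast W303a lacking pdr1 and pdr3 grown in galactose medium; growth measured after three days at 30 °C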
PriA SSB inh = inhibitors of Klebsiella pneumoniae PriA binding to SSB C-terminal tail | hit rate 0.6% among 430,000 | AID 1272365 | AlphaScreen SSBct-PriA binding, biotinylated peptide | inhibition, % at 33 µM; in the data active = inhibition mostly above about 37%, no sharp cut-off; inactive = mostly below about 20%;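 note: plate controls were negative control peptide for no effect and reference peptide for full effect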
Sa ugtP lethal = growth inhibition of S. aureus ugtP deletion strain; S. aureus RN4220 ugtP deletion, OD600 growth, 16 h; growth inhibition, % (no concentration beside the values); hit rate 0.54% among 330,000; in the data active = growth inhibition above about 68%;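 note: plate controls were untreated wells for no effect and antibiotic for full effect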
RN4220 kill = S. aureus RN4220 growth inhibition; AID 1259311; inhibition, % (no concentration beside the values); hit rate 0.33% among 330,000; OD600, 16 h; in the data active = inhibition above about 85%;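 note: plate controls were untreated cells for no effect and reference antibiotic for full effect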
DUSP3 inh = inhibitors of human VHR1 phosphatase (DUSP3). P51452. recombinant VHR phosphatase, pNPP absorbance. hit rate 0.52% among 290,000. AID 1654. inhibition, % at 13.3 µM; in the data active = inhibition above about 50%
Target sequence (P51452 whole entry, looked up): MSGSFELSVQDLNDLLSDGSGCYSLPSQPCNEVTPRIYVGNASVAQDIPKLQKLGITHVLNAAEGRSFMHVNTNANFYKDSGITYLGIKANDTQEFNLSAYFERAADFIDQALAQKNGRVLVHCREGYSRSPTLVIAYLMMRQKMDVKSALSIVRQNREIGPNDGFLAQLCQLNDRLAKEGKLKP
* hit, by the source's call; i = inactive; ? = inconclusive; . = no result shown; ! = not active in a repeat.

SMILES	Mtb hypoxia inh	PfHsp40 yeast	PriA SSB inh	Sa ugtP lethal	RN4220 kill	DUSP3 inh
O=C(COc1ccccc1)NC1C(=O)N2C(C(=O)O)=C(Cl)CSC12 (configuration not stated)	.	1.6	-7.5	100.7*	100.7*	-22.7
Fc1ccc(NN=Cc2ccncc2)c(F)c1	3.2	.	7.4	0.3	4.1	.
Cc1ccc2c(c1)-c1ncc(C(=O)c3cc(Br)ccc3O)cc1CO2	1.5	.	.	63.1	12.1	56.3*
O=C(c1ccsc1)N1CCC(CSC2=NCCS2)CC1	.	.	7.0	.	.	.
Cc1ccc(S(=O)(=O)N2CCOCC2)cc1NC(=O)CSc1nc2ccccc2c(=O)n1Cc1ccccc1	-6.8	-1.8	0.7	3.9	2.5	-3.9
CCCNc1nc(-c2cc(C(=O)Nc3ccccc3)on2)cc(C(C)C)n1	.	364.8*	-1.4	.	.	.
CC(=O)c1ccc(N2CCN(S(=O)(=O)c3c(C(=O)N4CCCC4)c(C)n(C)c3C)CC2)cc1	10.4	-2.3	-11.4	2.0	2.6	1.6
CCCCN(C)S(=O)(=O)c1cc2c3c(c1)CCC(=O)N3CCC2	9.2	-0.4	-12.6	7.0	2.8	55.7*
O=S(=O)(Nc1cccc2c1CCCC2)c1ccc(Cl)cc1	8.1	41.9*	-5.5	-9.6	9.6	-2.7
O=C(Nc1ccc(Nc2ccccc2)cc1)C(Cl)(Cl)Cl	-1.0	33.2*	19.6	-4.3	-7.3	-2.9
CN(C)C[C@H]1CSCCCN1S(=O)(=O)c1ccccc1F	.	.	3.0	.	.	.
C#CC[N+](C)(C)CCCCCCCCCC	2.4	-0.5	-26.7	92.7*	1.4	-14.1
CCn1cc(C(=O)O)c(=O)c2cc(F)c(N3CCN(C(=S)NC(=O)c4ccccc4Cl)CC3)cc21	8.4	-0.3	6.4	99.6*	99.6*	4.4
COc1ccc(C2C(C#N)=C(N)Oc3n[nH]c(-c4ccccn4)c32)c(OC)c1OC (configuration not stated)	7.5	-1.4	69.7*	-6.2	-9.0	-18.0
CC1(C)Cc2cccc(OCC(=O)N3CCN(c4cccc(C(F)(F)F)c4)CC3)c2O1	4.4	41.0*	-7.8	-2.1	2.3	.
O=C(CSc1ccc(-c2ccccn2)nn1)Nc1ccccc1C(F)(F)F	.	.	69.0*	.	.	.
Cc1ccc(-c2nc(C#N)c(NCCc3ccccn3)o2)cc1	21.5	-0.2	-19.4	-1.0	-9.8	15.3
CN1C(=O)Cc2cc(NC(=O)C3CCCO3)ccc21 (configuration not stated)	.	.	24.0	.	.	.
Cc1cc(S(=O)(=O)NCCN2CCN(c3ccccc3)CC2)ccc1F	.	.	2.0	.	.	.
O=C(c1ccccc1F)N1CCN(S(=O)(=O)c2ccc3ccccc3c2)CC1	-2.5	30.4*	-3.1	7.5	1.3	-5.4
O=c1cccnn1CCCNS(=O)(=O)c1cc(C(F)(F)F)ccc1Cl	.	.	-17.0	.	.	.
CCOc1cc(-c2nnc(NC(=O)COc3ccc(Cl)cc3Cl)o2)cc(OCC)c1OCC	.	.	-7.0	.	.	.
CCC(C)(C)n1nnnc1C(c1cccnc1)N1CCN(c2cccc(C(F)(F)F)c2)CC1 (configuration not stated)	-6.3	215.1*	-11.9	-5.4	2.5	39.1
Cc1ccc(C(=O)NNC(=O)c2cccc(S(=O)(=O)N3CCOCC3)c2)cc1	23.6	-2.0	-1.4	-3.8	3.6	.
CC(=O)Nc1ccc2c(c1)c1ccccc1n2C	.	.	6.0	.	.	.
SMILES	Mtb hypoxia inh	PfHsp40 yeast	PriA SSB inh	Sa ugtP lethal	RN4220 kill	DUSP3 inh
COc1ccc(-c2ccc(S(=O)(=O)N3CCC[C@H]3C(=O)O)cc2)cc1	.	.	-17.0	.	.	.
Clc1ccc(CN2CCN(N=Cc3ccco3)CC2)cc1	2.1	.	15.7	1.2	12.0	.
Cc1cc(C(=O)N(CC(F)(F)F)C2CCOCC2)c(C)o1	.	.	7.0	.	.	.
O=[N+]([O-])c1ccc(NN=C(c2ccccc2)c2ccccc2)nc1	4.6	54.8*	-2.6	19.4	3.3	.
CC(C)(C)C(=O)c1sc(Nc2ccccc2)nc1N	-3.1	3.0	40.3*	2.2	8.3	-0.9
Cn1c(=O)oc2cc(S(=O)(=O)N3CCCC(C(=O)NCc4ccc5c(c4)OCO5)C3)ccc21 (configuration not stated)	-6.5	0.3	-18.6	-23.9	-0.8	67.1
O=C(c1cnccn1)N1CCC(n2ccnn2)CC1	.	.	-9.0	.	.	.
Cc1cc2n(n1)C(c1c[nH]c3ccccc13)Nc1ccccc1-2 (configuration not stated)	-2.4	1.7	-1.4	99.3*	99.2*	-3.7
COc1ccccc1OCC(=O)Nc1cc(C)nn1-c1nc2c(cnn2-c2cccc(C)c2C)c(=O)[nH]1	.	.	42.0*	.	.	.
CC(C)C(=O)Nc1ccc(S(=O)(=O)NCC(=O)N2CCOC(c3ccccc3)C2)cc1 (configuration not stated)	.	.	2.0	.	.	.
CCCCC1NC(=S)N(C2CCCCC2)C1=O (configuration not stated)	2.3	3.0	-14.9	89.0*	5.0	1.7
Cc1ccc(C)c(C(=O)c2c(C)nc3sccn23)c1	.	1.1	-9.7	0.3	2.7	17.2
COc1ccccc1N1CCN(C(=O)/C=C/c2cccs2)CC1	16.0	0.4	-13.6	3.9	3.2	-3.8
CSc1nc(NC(C)C)nc(NC(C)C)n1	2.7	-2.0	-7.2	2.0	3.2	.
Cc1cc(C(=O)NCc2ccco2)no1	7.1	0.0	0.1	2.8	4.5	25.4
Cc1ccc(-n2nc(C)cc2Nc2ncc(Cl)cc2Cl)cc1	9.5	93.4*	-31.5	3.4	7.9	1.1
Cc1ccc(C)c2sc(N(CCN3CCOCC3)C(=O)c3ccno3)nc12	.	.	-5.0	.	.	.
Cc1ccccc1-c1nc(CS(=O)CC(=O)NC(C)CCc2ccccc2)c(C)o1 (configuration not stated)	-10.7	0.7	59.6*	-8.9	-3.7	-53.0
CCc1c(C2(O)CCCCC2)[nH]c2cc(C(F)(F)F)ccc12	.	299.0*	2.7	.	.	24.4
CO[C@@H](CNC(=O)c1c(-c2ccccc2Cl)noc1C)c1ccc(Cl)s1	.	.	-7.0	.	.	.
O=[N+]([O-])c1ccc(NN=C2CCCCC2c2ccccn2)cc1 (configuration not stated)	11.7	.	9.2	4.0	-3.3	.
CC[C@@H](C(=O)NCc1cnn2ccccc12)c1ccccc1	.	.	0.0	.	.	.
CN(CCN1CCc2ccccc2C1)Cc1nc(-c2ccc3c(c2)OCO3)no1	5.1	-0.2	-0.3	-0.4	4.9	0.4
Cc1ccc(OCc2ccc(-c3nc(C#N)c(NCCCn4ccnc4)o3)o2)cc1	.	.	60.0*!	.	.	.
O=C(COC(=O)c1ccc(O)cc1O)Nc1nnc(-c2ccccc2)o1	0.8	-0.2	56.6*	0.0	4.3	.
